Experimental findings from ChEMBL document CHEMBL4513216, “Probing the Open Global Health Chemical Diversity Library for Multistage-Active Starting Points for Next-Generation Antimalarials” (ACS Infect Dis, 2020) are described below.

About 2,700 (4%) of roughly 68,000 compounds showed an effect of 50% or more. The sample holds strong results, similar compounds and a random draw of the others, so the mix is not that of the screen.

The test system of this test is Plasmodium berghei. Description: Screen against P. berghei liver stage (PbLuc), transformed with Luciferase, at 2uM. The conditions noted are these: tested at 2 uM. It counts as functional, HepG2.
With `CC(Cc1cccs1)NC(=O)CCn1cccn1` (configuration not stated), the INHIBITION was determined as 0.66%.
In the case of `CNCC1CCC(c2cc(CN(C)C(=O)c3cnccn3)n(C)n2)CC1` (configuration not stated), the INHIBITION was 24.98%.
As for `C1CC(N2C[C@@H]3COC[C@]3(COCC3CCOCC3)C2)C1`, the INHIBITION turned out to be 22.96%.
In the case of `CC(C)=CCCC(C)CN1CCC(n2cc(C(C)(C)O)nn2)CC1` (configuration not stated) it was 15.27%; in that of `CCS(=O)(=O)Cc1nc(-c2cnn3c(C)cc(C)nc23)no1`, -9.94%; in that of `CC(C)=CCS(=O)(=O)Cc1nc(C(C)C)no1`, 34.69%.
Take `CN1CCN(C=C2N=C(c3cc(-c4ccc(F)cc4)n[nH]3)ON2)CC1`: the INHIBITION stood at 22.39%.
Consider `CSc1nc2ccsc2c(=O)n1CC(=O)N1CCCCC1C` (configuration not stated), for which the INHIBITION is reported as -24.07%.
Take `O=C(NCc1cc(C2CC2)n(C2CCCC2)n1)C1CC1`: the INHIBITION is given as 14.47%.
In the case of `Cc1cnn(CC2CCCCN2C(=O)c2csc(C)n2)c1` (configuration not stated) it was 53.58%; in that of `O=C(Nc1ccc(-c2csnn2)cc1)N1CCC(N2CCCC2)C1` (configuration not stated), -55.13%; in that of `OC(c1ccccn1)C1CCN(Cc2cc3n(n2)CCCNC3)CC1` (configuration not stated), -29.69%.
In the case of `COCCN(C/C=C/c1ccccc1)Cc1ncc[nH]1` it was -14%; in that of `O=C(CCSc1ccccc1F)NCc1cccnc1`, -67.38%; in that of `O=C(Cc1ccsc1)NCCc1ccoc1`, 42.8%.
As to `Cc1nc(-c2ccsc2)ccc1C(=O)NC(C)CN1CCOCC1` (configuration not stated), the INHIBITION was found to be 50.75%.
In the case of `O=C(c1cn(CC(=O)N2CCCCCC2)c2ccccc12)C1CC1`, the INHIBITION is recorded as -45.95%.
Next, `CCNC(c1ccc(C)cc1)c1cccnc1` (configuration not stated): -41.21%; `O=C([C@H]1C[C@H]2OCC[C@H]2N(CC2CCOCC2)C1)N1CCCC1`: 58.93%; `CCO[C@@H]1CC[C@H]2[C@H]1OCCN2C(=O)CC1=CCCCC1`: -32.82%.
On to `CCC(=O)Nc1ccc(F)c(S(=O)(=O)NC(C)(C)C)c1`, for which the INHIBITION is given as 57.75%.
Take `Cc1ccc(N2CCN(C(=O)CCc3n[nH]c(C)n3)CC2=O)cc1`: the INHIBITION was 19.75%.
Turning to `Cn1ccnc1SCCNC(=O)CC1CCc2ccccc21` (configuration not stated), the INHIBITION is on record as 1.88%.
For the molecule `COc1ccnc(N2CCN(C(=O)COCC(F)(F)F)CC2)n1`, the INHIBITION is 4.19%.
Take `Cc1ccc2[nH]c(CN(C)c3cc(CN)nc(C)n3)nc2c1`: the INHIBITION amounted to 60.18%.
As to `CCC(CC)C(=O)N1CCOC2(CNC2)C1`, the INHIBITION was 58.95%.
Turning to `c1ncn(CC2CN(Cc3nc(C4CC4)no3)CCO2)n1` (configuration not stated), the INHIBITION came out at 60.64%.
As for `Cc1cccc(C(C)CNS(=O)(=O)CCCC#N)c1` (configuration not stated), the INHIBITION is on record as 16.95%.
For the molecule `CC(C)c1nc(C2CCCN2C(=O)c2ccc(N(C)C)nn2)no1` (configuration not stated), the INHIBITION is on record as -9.66%.
In the case of `Cn1ccnc(Sc2ccc(O)cc2)c1=O`, the INHIBITION is on record as -31.15%.
Regarding `COc1cc(CNc2cc(N3CCCC3CO)ncn2)ccn1` (configuration not stated), the INHIBITION is given as 21.39%.
Next, `Cc1nn(C)c(C)c1-c1cnc(C2CCCN(S(C)(=O)=O)C2)cn1` (configuration not stated): 51.15%; `CC(C)C(CNC(=O)CCn1cncn1)N1CCc2ccccc2C1` (configuration not stated): 16.98%.
For `CC(C)Oc1ncc(C(=O)N2CCCC(C(=O)O)C2)cc1Cl` (configuration not stated), the INHIBITION worked out at 0.51%.
In the case of `COc1ccc(CC(=O)NC(C)c2nc3cccnc3n2C(C)C)cc1` (configuration not stated), the INHIBITION was -39.63%.
Take `COC(=O)c1sc(C(NC(=O)c2ccccc2)C2CC2)nc1C` (configuration not stated): the INHIBITION is reported as -13.12%.
Take `Cc1cc(C)n(C2CCCN(C(=O)CCCc3ccccn3)C2)n1` (configuration not stated): the INHIBITION amounted to -5.15%.
For `Cc1cc(C)n(CC2CCCN2C(=O)c2c[nH]c3ncccc23)n1` (configuration not stated), the INHIBITION is -1.56%.
Take `Cc1cccc(CN2CC[C@@H]3[C@@H]2CCN3C(=O)c2ccno2)n1`: the INHIBITION was found to be 51.94%.
Consider `COc1ccc(CS(=O)(=O)CC(=O)NCc2ccccc2F)cc1F`, for which the INHIBITION was found to be 6.13%.
As to `CC(=O)N(C)c1nc(CN2CCN(c3nccs3)CC2)cs1`, the INHIBITION turned out to be -20.95%.
For the molecule `CCOc1ccccc1NC(=O)N(CCO)Cc1ccsc1`, the INHIBITION turned out to be 38.66%.
For the molecule `CCCN1C[C@H](NC(=O)c2cc(C)no2)[C@@H](c2ccc(OC)cc2)C1`, the INHIBITION came to 18.22%.
Take `CN1CCCC1CCNC(=O)c1ccccc1-n1cc(CN)cn1` (configuration not stated): the INHIBITION is -10.49%.
Consider `CCOc1ncccc1C(=O)N1CCC(Nc2ccc(C)nn2)CC1`, for which the INHIBITION turned out to be -23.94%.
Next, `COCCN1CCN(C(=O)c2ccc(C)cc2F)[C@H]2CS(=O)(=O)C[C@H]21`: 32.26%; `Cc1cnc(C(=O)N2CC[C@H]3C[C@@H](c4nc(C)cs4)O[C@@H]3C2)cn1`: 5.85%; `CC(N(C)Cc1nc2c(cnn2C)c(=O)[nH]1)C(C)(C)C` (configuration not stated): 62.46%.
`Cc1nnc(CN(C)Cc2ccc(C(=O)Nc3sccc3C#N)cc2)o1`: the INHIBITION came out at 33.9%.
For `CC(C)c1nccn1C1CCCN(C(=O)c2ccc3nncn3c2)C1` (configuration not stated), the INHIBITION is 72.31%.
On to `Cc1ccc(C2COCCN2C(=O)c2ccc(N(C)C)cc2)o1` (configuration not stated), for which the INHIBITION is 30.73%.
On to `Cc1cc2c(=O)n3c(nc2s1)CCN(C(=O)c1nn(C)cc1Cl)CC3`, for which the INHIBITION was found to be 26.56%.
